Experimental findings from PubChem BioAssay (NCI) are described below.

This is part of a sample that, as a whole, favours compounds with a hit. Of some 83,000 tested, about 20% had one in any assay.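 96-well plates, one dose, 48 hours. Percent growth reported; active if below 10.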 A number with no mark means an inactive call. The source made the active and inactive calls.

Some test systems named below: NCI-H23 lung; NCI-H226 lung; NCI-H322M lung; HOP-62 NSCLC; NCI-H460 lung; HOP-92 NSCLC; NCI-H522 lung; A549/ATCC NSCLC; 786-0 renal; COLO 205 colon; DU-145 prostate; K-562 leukemia; MALME-3M melanoma; MDA-MB-231 breast; RXF 393 renal; SF-268 CNS; SF-295 CNS; SF-539 CNS; UACC-257 melanoma; M14 melanoma.
Assay in all cases: NCI-60 one-dose screen, 48 h (100 = growth as untreated, 0 = no growth, -100 = all killed)
What all share (conditions): 10 µM unless noted

In the case of `Cc1cc(N(CCCNc2ccnc3cc(Cl)ccc23)Cc2ccco2)nc(N2CCOCC2)n1`, the growth is 52.8% in the assay with NCI-H23 lung; 82.7% with NCI-H226 lung; 72.6% in the assay with NCI-H322M lung; 64.4% in the assay with HOP-62 NSCLC; 64.8% in the assay with NCI-H460 lung; 51.8% with HOP-92 NSCLC. Moreover, the growth was 90.5% in the assay with NCI-H522 lung; 83.1% in the assay on A549/ATCC NSCLC; 68% in the assay with 786-0 renal; 56.7% in the assay with COLO 205 colon; 74.7% in the assay with DU-145 prostate; 26.9% in the assay with K-562 leukemia. The growth was 92.8% in the assay on MALME-3M melanoma; 58.5% with MDA-MB-231 breast; 71% in the assay on RXF 393 renal; 77.7% in the assay with SF-268 CNS; 62.7% in the assay with SF-295 CNS; 51.1% in the assay on SF-539 CNS. The results for the growth with UACC-257 melanoma and in the assay on M14 melanoma were 106% and 72.5%, respectively.
Consider `Cn1c2c(Cl)c(Cl)ccc2c2c(C#N)c[nH]c(=O)c21`, for which the growth in the assay with NCI-H23 lung is 91%; with NCI-H226 lung, 94.5%; in the assay on NCI-H322M lung, 129%; in the assay with HOP-62 NSCLC, 94.1%; in the assay with NCI-H460 lung it was 96.2%; in the assay on HOP-92 NSCLC, 78.6%. For the same compound, the growth in the assay on NCI-H522 lung was 95.5%; in the assay with A549/ATCC NSCLC, 93.3%; with 786-0 renal, 97.4%; with COLO 205 colon, 115%; in the assay with DU-145 prostate, 109%; in the assay with K-562 leukemia, 106%. Further, the growth is 140% in the assay with MALME-3M melanoma; 98.5% in the assay with MDA-MB-231 breast; 97.2% in the assay with RXF 393 renal; 99% with SF-268 CNS; 97.8% with SF-295 CNS; 84.6% with SF-539 CNS. Moreover, the growth in the assay on UACC-257 melanoma is 98.1%; with M14 melanoma, 105%.
For the compound `O=C1c2cc3c(cc2-c2c1c1ccc(Cl)cc1c(=O)n2C[C@H](O)[C@@H](O)[C@H](O)CO)OCO3`, the growth in the assay with NCI-H23 lung is -18% (active); in the assay on NCI-H226 lung, -49.6% (active); in the assay on NCI-H322M lung, 12.6%; with HOP-62 NSCLC, -43.1% (active); with NCI-H460 lung, 0.505% (active); with HOP-92 NSCLC, 12.4%. Besides, the growth in the assay with NCI-H522 lung was -59.5% (active); in the assay with A549/ATCC NSCLC, -75.8% (active); in the assay on 786-0 renal it was 4.87% (active); in the assay with COLO 205 colon it was -16.6% (active); in the assay with DU-145 prostate, 3.84% (active); with K-562 leukemia, 12%. Moreover, the growth is -28.2% (active) in the assay with MALME-3M melanoma; 6.7% (active) with MDA-MB-231 breast; -47% (active) with RXF 393 renal; 7% (active) in the assay on SF-268 CNS; -5.74% (active) in the assay on SF-295 CNS; -39.8% (active) in the assay on SF-539 CNS. Further, the growth was -49.4% (active) in the assay on UACC-257 melanoma and 4.34% (active) with M14 melanoma.
With `CC(C)=CCC[C@](C)(O)[C@H]1CC[C@]2(C)[C@@H]1CC[C@@H]1[C@@]3(C)C/C(=C/c4ccc(Br)cc4)C(=O)C(C)(C)[C@@H]3CC[C@]12C`, the growth was 85.3% in the assay with NCI-H23 lung; 82.7% with NCI-H226 lung; 101% in the assay with NCI-H322M lung; 98.5% in the assay on HOP-62 NSCLC; 96.3% in the assay on NCI-H460 lung; 75.5% with HOP-92 NSCLC. Besides, the growth in the assay on NCI-H522 lung was 96.4%; in the assay with A549/ATCC NSCLC, 76.6%; in the assay with 786-0 renal, 93.8%; with COLO 205 colon, 99.1%; in the assay on DU-145 prostate it was 85.6%; in the assay on K-562 leukemia it was 85.2%. Further, the growth with MALME-3M melanoma is 88.7%; in the assay on MDA-MB-231 breast, 85.8%; with RXF 393 renal, 92.9%; in the assay with SF-268 CNS it was 92.6%; in the assay on SF-295 CNS, 101%; in the assay with SF-539 CNS, 99.5%. For the same compound, the values for the growth with UACC-257 melanoma and in the assay with M14 melanoma were 91.2% and 80.3%, respectively.
As to `N#Cc1c(-c2ccco2)nc2c(c(-c3ccccc3)nn2-c2ccccc2)c1-c1ccc(O)cc1`, the growth with NCI-H23 lung was 99.7%; in the assay with NCI-H226 lung, 73.3%; in the assay with NCI-H322M lung, 81.9%; with HOP-62 NSCLC, -50% (active); in the assay with NCI-H460 lung it was 49.8%; in the assay on HOP-92 NSCLC, 76.1%. Also, the growth with NCI-H522 lung was 19.3%; in the assay on A549/ATCC NSCLC, 46.9%; in the assay with 786-0 renal it was 59.1%; with COLO 205 colon, 3.62% (active); in the assay with DU-145 prostate it was 75.8%; in the assay on K-562 leukemia it was 15.7%. Further, the growth was 35% in the assay with MALME-3M melanoma; 82.4% with MDA-MB-231 breast; 101% in the assay on RXF 393 renal; 67.6% in the assay on SF-268 CNS; 66.6% in the assay on SF-295 CNS; 82.5% in the assay on SF-539 CNS. Further, the growth in the assay with UACC-257 melanoma was 60.6%; with M14 melanoma it was 65.6%.
Consider `Cc1ccc2c(c1)c1nc3cc(C)c(C)cc3nc1n2CCN(C)C`, for which the growth in the assay with NCI-H23 lung is 13.5%; in the assay with NCI-H226 lung it was 7.71% (active); in the assay on NCI-H322M lung it was 16.3%; with HOP-62 NSCLC, 23.8%; with NCI-H460 lung, 9.12% (active); in the assay with HOP-92 NSCLC it was 32.1%. Moreover, the growth in the assay on NCI-H522 lung was 31.2%; with A549/ATCC NSCLC it was 12.2%; with 786-0 renal, 26.5%; in the assay on COLO 205 colon, -5.24% (active); in the assay with DU-145 prostate, 20.5%; in the assay on K-562 leukemia, 8.09% (active). Moreover, the growth in the assay on MALME-3M melanoma is -8.13% (active); in the assay on MDA-MB-231 breast it was 19.3%; in the assay with RXF 393 renal, 16.2%; with SF-268 CNS, 30.3%; in the assay with SF-295 CNS, 5.24% (active); in the assay on SF-539 CNS, 11.4%. Also, the growth was 13.1% in the assay on UACC-257 melanoma and 13.3% in the assay with M14 melanoma.
Take `C=C(C)[C@@H]1CC[C@]2(C)[C@H](CC[C@@H]3[C@H]4[C@H]5OC[C@@]4(CCC5(C)C)CC[C@]32C)[C@@]1(C)CCCN`: the growth was 83.3% in the assay on NCI-H23 lung; 100% with NCI-H226 lung; 30.9% in the assay with NCI-H322M lung; 96.3% in the assay with HOP-62 NSCLC; -28.6% (active) in the assay with NCI-H460 lung; 50.9% with HOP-92 NSCLC. The growth with NCI-H522 lung is 97.6%; in the assay on A549/ATCC NSCLC, 55.1%; in the assay with 786-0 renal, 49.1%; in the assay on COLO 205 colon it was -58.2% (active); in the assay on DU-145 prostate, 66.2%; with K-562 leukemia it was 3.82% (active). Moreover, the growth is -48.5% (active) in the assay on MALME-3M melanoma; 16.7% in the assay on MDA-MB-231 breast; 17.4% with RXF 393 renal; 92.1% in the assay on SF-268 CNS; -4.38% (active) in the assay with SF-295 CNS; 87% in the assay with SF-539 CNS. The growth in the assay on UACC-257 melanoma was 101%; in the assay on M14 melanoma, 25.8%.
As for `N=c1c(S(=O)(=O)c2ccccc2)cc2c(=O)n3ccccc3nc2n1C1CCCC1`, the growth is 95.8% in the assay with NCI-H23 lung; 91.9% in the assay with NCI-H226 lung; 74.9% in the assay on NCI-H322M lung; 79% in the assay on HOP-62 NSCLC; 105% in the assay with NCI-H460 lung; 39.4% with HOP-92 NSCLC. The growth in the assay on NCI-H522 lung is 92%; with A549/ATCC NSCLC, 80.2%; in the assay with 786-0 renal, 80.8%; in the assay with COLO 205 colon it was 113%; in the assay with DU-145 prostate, 93.2%; in the assay with K-562 leukemia it was 76.6%. For the same compound, the growth is 108% in the assay with MALME-3M melanoma; 64% in the assay with MDA-MB-231 breast; 86% in the assay on RXF 393 renal; 83.5% in the assay on SF-268 CNS; 91.2% with SF-295 CNS; 83.7% in the assay on SF-539 CNS. In addition, the growth in the assay with UACC-257 melanoma was 111%; with M14 melanoma, 110%.
